SMILES strings stand for the structures. Records with an inconclusive call do not appear. Activity calls are given as the source filed them. Cut-off read from the data, not from the text of the source, unless noted: active = response above about 15%; inactive = the rest.

This note sets out measurements from PubChem BioAssay.

A short description of test [1]: yeast TOR pathway RPL19A-GFP modulators, primary screen, cell-based, S. cerevisiae, multiplex flow cytometry (AID 1862; in the data active = percent of DMSO control GFP below about 86%;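 note: lower values mimic rapamycin by blocking the RPL19A rise seen in DMSO cells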). Conditions: S. cerevisiae RPL19A-GFP strain, flow cytometry fluorescence, 3 h; at 10 µM; stronger effect = lower value. On the technique in general: Flow cytometry measures light scatter and fluorescence of single cells or particles in a stream.
Test [2] in a line: modulators of MEP2-GFP levels in yeast, primary screen, S. cerevisiae, multiplex flow cytometry (AID 1867;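 active = GFP response, as percent of the DMSO control, above the screen-wide mean plus 3 SD, about 139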;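 note: median GFP channel fluorescence of barcode-gated MEP2-GFP cells measured by flow cytometry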). Conditions: S. cerevisiae MEP2-GFP strain, 3 h, at 10 µM, stronger effect = higher value, 100% means same as DMSO wells.
The nature of test [3]: modulators of CIT2-GFP expression in yeast, primary screen, S. cerevisiae, GFP fusion, multiplex flow cytometry (AID 1870;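 active = percent response above a set limit, the screen-wide mean plus 3 SD, cut at about 130% in these data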;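 note: barcoded CIT2-GFP strain pooled with four other GFP strains with rapamycin as positive control; median GFP fluorescence per well over plate mean of DMSO wells so 100% = DMSO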). Conditions: 3 h, at 10 µM, stronger effect = higher value.
Test [4] in a line: modulators of LAP4-GFP expression in yeast, primary screen, S. cerevisiae, multiplex flow cytometry (AID 1873;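 active = GFP signal, as percent of the solvent control, above the screen mean plus 3 SD, about 149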). The conditions noted are these: 3 h, at 10 µM, stronger effect = higher value.
Test [5] can be described thus: modulators of AGP1-GFP expression in yeast TOR pathway, primary screen, cell-based, multiplex flow cytometry, S. cerevisiae (AID 1887;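 active = GFP signal above the screen-wide mean plus 3 SD, that is over about 124.5% of the solvent control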;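 note: AGP1-GFP fusion strain of S. cerevisiae within a five-strain barcoded multiplex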). The conditions noted are these: 3 h, at 10 µM, stronger effect = higher value.
A short description of test [6]: inhibitors of CD8+ T cell-vesicle binding, pilot screen, LFA-1/ICAM-1 modulator project, MLPCN validation set, flow cytometry (AID 2523;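 active = response below a set limit, under 55% cells CD8-positive and vesicle-bound, and CD8 cells' 90th-percentile brightness under 279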;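 for vesicle binding response: mean PE anti-B7-1 fluorescence of CD8+ cells relative to row control; 100% = QL9-loaded vesicles with DMSO vehicle in the same plate row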). The conditions noted are these: 2C mouse CD8+ T cells, at 7 µM, stronger effect = lower value; double positive events: measured here: CD8+/vesicle+ event percentage.
The target of test [7] is Integrin beta-1 (Homo sapiens) + Integrin alpha-4 (Homo sapiens) (UniProt P13612+P05556). In words: inhibition of HUTS-21 binding to VLA-4, pilot screen, VLA-4 allosteric modulator project, U937 cells, HUTS-21 mAb, flow cytometry, validation set (AID 2674;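 active = inhibition above 50%, about 3 SD of the validation set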;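 note: antibody binding induced by the VLA-4 ligand LDV present at three times its Kd; 0% = LDV ligand with antibody and no compound and 100% = antibody without LDV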). The conditions noted are these: HUTS-21 LIBS mAb binding, at 6.7 µM, stronger effect = higher value, binding induced by LDV ligand.

Test [8] in a line: superoxide lowering in aged yeast cells, pilot screen, validation compound set (AID 2706;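 active = superoxide response below 65% of plate, a cut near 3 SD across the whole screen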;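 note: yeast exposed to compound for one week at 30 degrees C before staining; 100% = mean of all compound wells on the same plate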). The conditions noted are these: S. cerevisiae aging, superoxide DHE fluorescence; at 10 µM; stronger effect = lower value.
The target in test [9] is Beta-adrenergic receptor kinase 1 (Homo sapiens) (UniProt P25098). In words: GRK2 binders displacing RNA aptamer, biochemical, validation, human GRK2, bead flow cytometry (AID 488806;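 active = aptamer binding inhibition above 30%, about 3 SD of noise from non-fluorescent compounds; inactive = inhibition at or below 30%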). The conditions noted are these: bead-bound GRK2, FAM-aptamer displacement, at 10 µM, stronger effect = higher value.
Test [10] concerns the target Beta-2 adrenergic receptor (Homo sapiens) (UniProt P07550). The test can be described thus: beta2AR agonists driving receptor internalization, pilot screen, cell-based, FAP fluorogen, flow cytometry, validation set (AID 504459;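 active = percent response above 42, roughly 3 SD of non-fluorescent test compounds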;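 note: agonist-driven loss of surface beta2AR via internalization measured by FAP dye flow cytometry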). Conditions: Am2.2-beta2AR cells, FAP surface receptor flow cytometry; at 10 µM; stronger effect = higher value.
In test [11] the target is AP-2 complex subunit beta (Homo sapiens) (UniProt P63010). The test can be described thus: inhibitors of arrestin peptide binding to AP2, pilot screen, biochemical, validation set, GST-AP2 beads, flow cytometry (AID 504541;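 active = inhibition above 54%, about 3 SD of non-fluorescent compounds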;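 note: AP2 carries R879A mutation and is captured from E. coli lysate; bead-bound FITC arrestin peptide fluorescence measuring arrestin peptide binding to AP2; 0% = DMSO wells and 100% = excess unlabeled arrestin peptide control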). The conditions noted are these: FITC arrestin peptide, at 10 µM, stronger effect = higher value, AP2 beta2 appendage fragment, R879A mutant.
A short description of test [12]: yeast V-ATPase proton transport modulators, S. cerevisiae, pHLuorin, HTS validation (AID 504600).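 Note: plate controls were DMSO for no effect and reference compound for full effect.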 Conditions: S. cerevisiae pHLuorin cytosolic pH, at 10 µM, stronger effect = higher value.
Test [13] has as its system anti-desmoglein-3 scFv antibody binding to human DSG3. In words: inhibitors of anti-DSG3 scFv binding to DSG3, pilot screen, biochemical, validation compound set, bead-based, flow cytometry (AID 588368;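 active = binding below the plate cutoff, the plate median minus 3 SD, with a reading above zero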;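 note: signal is the median channel fluorescence of bead-bound GFP antibody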). Conditions: Protein G beads, DSG3-Fc, scFv-GFP binding, at 10 µM, stronger effect = lower value.
Test [14] is described as follows: inhibitors of fungal efflux pumps CDR1, CDR2, MDR1, pilot screen, validation compound set, multiplex, phenotypic (AID 588506;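 active = efflux inhibition above 0.42, the validation set average plus 4 SD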;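 note: Nile Red retained in cells so higher fluorescence means more efflux inhibition; 0 = negative control wells and 1 = enniatin B 25 µM full block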). Conditions: S. cerevisiae pump-expressing triplex, Nile Red efflux flow cytometry; at 10 µM; stronger effect = higher value; the pumps come from Candida albicans.
For test [15], the target named is ATP-binding cassette sub-family B member 6 (Homo sapiens) (UniProt Q9NP58). The test can be described thus: ABCB6 transporter inhibitors, pilot screen, K562-ABCB6 cells, flow cytometry, validation set (AID 588550;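 active = inhibition above the screen-wide mean plus 3 SD, about 51%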;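 note: 0% = DMSO wells and 100% = benzethonium chloride 70 µM positive control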). Conditions: K562-ABCB6 porphyrin accumulation, 1 h, at 10 µM, stronger effect = higher value.
Test [16] in a line: promoters of myeloid differentiation in arrested cells, primary screen, cell-based, GFP/MAC1 double positive, flow cytometry, validation set (AID 588685;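 active = differentiation response of at least 50%, scaled between solvent and reference control, from cells with both markers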;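 note: compound exposure lasts four days before antibody staining and flow analysis; 0% = DMSO wells and 100% = 5 µM fulvestrant positive control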). Conditions: ER-HoxA9 marrow cells, stronger effect = higher value, normalized: vehicle 0, fulvestrant 100.

Sequence of Beta-2 adrenergic receptor (Homo sapiens) (P07550 whole entry, looked up): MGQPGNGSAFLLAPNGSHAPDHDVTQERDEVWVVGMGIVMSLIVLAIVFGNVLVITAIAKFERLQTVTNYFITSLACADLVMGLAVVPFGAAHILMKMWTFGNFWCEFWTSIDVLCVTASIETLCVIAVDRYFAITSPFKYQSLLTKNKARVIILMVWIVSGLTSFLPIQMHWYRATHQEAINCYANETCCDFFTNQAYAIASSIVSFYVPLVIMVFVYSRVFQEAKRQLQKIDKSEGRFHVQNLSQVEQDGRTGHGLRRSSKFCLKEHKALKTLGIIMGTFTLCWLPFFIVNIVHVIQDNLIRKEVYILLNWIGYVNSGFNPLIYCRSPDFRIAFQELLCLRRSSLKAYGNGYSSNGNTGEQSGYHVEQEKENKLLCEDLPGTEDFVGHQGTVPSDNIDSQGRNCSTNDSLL
Sequence of ATP-binding cassette sub-family B member 6 (Homo sapiens) (Q9NP58 whole entry, looked up): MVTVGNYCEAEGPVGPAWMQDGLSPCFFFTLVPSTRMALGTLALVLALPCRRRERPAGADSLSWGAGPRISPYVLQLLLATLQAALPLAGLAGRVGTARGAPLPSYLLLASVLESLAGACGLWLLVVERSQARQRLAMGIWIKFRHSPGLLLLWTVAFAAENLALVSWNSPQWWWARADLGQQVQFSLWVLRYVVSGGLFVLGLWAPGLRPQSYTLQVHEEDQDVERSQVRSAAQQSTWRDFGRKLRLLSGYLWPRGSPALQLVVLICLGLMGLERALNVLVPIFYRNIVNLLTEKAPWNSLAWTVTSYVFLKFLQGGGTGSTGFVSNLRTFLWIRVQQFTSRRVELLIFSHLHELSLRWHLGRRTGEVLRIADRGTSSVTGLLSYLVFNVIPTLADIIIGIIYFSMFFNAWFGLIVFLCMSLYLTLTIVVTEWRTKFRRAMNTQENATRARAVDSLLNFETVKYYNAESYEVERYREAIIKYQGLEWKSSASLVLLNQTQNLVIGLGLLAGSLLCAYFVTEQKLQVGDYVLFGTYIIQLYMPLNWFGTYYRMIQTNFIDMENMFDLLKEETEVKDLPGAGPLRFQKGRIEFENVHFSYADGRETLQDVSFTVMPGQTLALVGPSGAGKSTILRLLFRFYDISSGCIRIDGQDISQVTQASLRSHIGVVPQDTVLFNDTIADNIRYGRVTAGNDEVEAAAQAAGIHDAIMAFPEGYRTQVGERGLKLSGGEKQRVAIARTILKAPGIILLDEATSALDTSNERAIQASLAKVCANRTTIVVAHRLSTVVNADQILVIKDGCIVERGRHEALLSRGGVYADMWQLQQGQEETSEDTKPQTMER
Sequence of Integrin beta-1 (Homo sapiens) + Integrin alpha-4 (Homo sapiens) (P05556 whole entry, looked up): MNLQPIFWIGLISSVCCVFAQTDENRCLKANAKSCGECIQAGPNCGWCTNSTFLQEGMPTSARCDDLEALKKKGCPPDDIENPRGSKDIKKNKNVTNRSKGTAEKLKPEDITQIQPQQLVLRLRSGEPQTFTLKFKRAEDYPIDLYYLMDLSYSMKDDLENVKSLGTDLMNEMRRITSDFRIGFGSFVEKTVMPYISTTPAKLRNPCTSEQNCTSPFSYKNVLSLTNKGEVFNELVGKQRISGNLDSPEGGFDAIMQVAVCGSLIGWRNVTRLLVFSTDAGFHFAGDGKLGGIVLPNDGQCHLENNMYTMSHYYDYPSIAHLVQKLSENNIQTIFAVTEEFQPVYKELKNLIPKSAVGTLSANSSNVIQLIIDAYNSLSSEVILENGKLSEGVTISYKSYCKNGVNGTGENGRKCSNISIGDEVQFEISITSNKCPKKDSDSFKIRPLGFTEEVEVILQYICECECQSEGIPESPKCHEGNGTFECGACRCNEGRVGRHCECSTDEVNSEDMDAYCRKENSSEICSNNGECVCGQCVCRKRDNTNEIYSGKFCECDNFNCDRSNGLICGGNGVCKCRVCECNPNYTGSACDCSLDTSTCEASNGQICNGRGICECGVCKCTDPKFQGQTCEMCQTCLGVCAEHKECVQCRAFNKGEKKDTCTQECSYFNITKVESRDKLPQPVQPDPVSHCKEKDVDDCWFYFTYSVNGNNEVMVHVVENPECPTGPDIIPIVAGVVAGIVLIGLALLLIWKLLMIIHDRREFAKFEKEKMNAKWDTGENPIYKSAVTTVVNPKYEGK
Sequence of Integrin beta-1 (Homo sapiens) + Integrin alpha-4 (Homo sapiens) (P13612 whole entry, looked up): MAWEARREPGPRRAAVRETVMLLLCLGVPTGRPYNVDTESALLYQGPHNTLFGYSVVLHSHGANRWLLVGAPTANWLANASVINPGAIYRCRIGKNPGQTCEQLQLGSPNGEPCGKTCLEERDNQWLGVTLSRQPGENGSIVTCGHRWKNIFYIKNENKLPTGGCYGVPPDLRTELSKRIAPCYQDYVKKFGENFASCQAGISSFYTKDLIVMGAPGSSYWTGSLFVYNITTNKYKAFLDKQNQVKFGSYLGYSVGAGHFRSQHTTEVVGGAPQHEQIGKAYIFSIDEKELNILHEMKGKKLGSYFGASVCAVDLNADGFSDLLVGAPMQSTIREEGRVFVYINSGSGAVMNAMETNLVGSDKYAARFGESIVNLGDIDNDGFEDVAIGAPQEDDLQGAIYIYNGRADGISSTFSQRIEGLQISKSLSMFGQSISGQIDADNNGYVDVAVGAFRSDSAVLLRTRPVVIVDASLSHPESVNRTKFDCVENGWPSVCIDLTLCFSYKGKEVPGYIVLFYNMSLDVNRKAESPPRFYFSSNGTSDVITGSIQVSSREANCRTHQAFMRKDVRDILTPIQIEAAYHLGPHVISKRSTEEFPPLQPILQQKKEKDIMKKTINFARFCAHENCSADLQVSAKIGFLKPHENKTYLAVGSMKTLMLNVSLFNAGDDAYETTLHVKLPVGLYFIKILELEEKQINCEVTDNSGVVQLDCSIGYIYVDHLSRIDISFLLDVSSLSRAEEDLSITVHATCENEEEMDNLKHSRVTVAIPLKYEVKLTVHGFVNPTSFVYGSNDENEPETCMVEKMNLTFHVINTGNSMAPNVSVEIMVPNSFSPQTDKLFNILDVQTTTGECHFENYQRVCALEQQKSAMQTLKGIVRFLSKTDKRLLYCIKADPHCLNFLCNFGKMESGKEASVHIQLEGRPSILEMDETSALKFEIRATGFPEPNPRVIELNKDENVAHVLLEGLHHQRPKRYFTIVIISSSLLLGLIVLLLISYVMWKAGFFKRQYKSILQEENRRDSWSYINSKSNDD
Sequence of AP-2 complex subunit beta (Homo sapiens) (P63010 whole entry, looked up, the tested form may be a part, one chain of several): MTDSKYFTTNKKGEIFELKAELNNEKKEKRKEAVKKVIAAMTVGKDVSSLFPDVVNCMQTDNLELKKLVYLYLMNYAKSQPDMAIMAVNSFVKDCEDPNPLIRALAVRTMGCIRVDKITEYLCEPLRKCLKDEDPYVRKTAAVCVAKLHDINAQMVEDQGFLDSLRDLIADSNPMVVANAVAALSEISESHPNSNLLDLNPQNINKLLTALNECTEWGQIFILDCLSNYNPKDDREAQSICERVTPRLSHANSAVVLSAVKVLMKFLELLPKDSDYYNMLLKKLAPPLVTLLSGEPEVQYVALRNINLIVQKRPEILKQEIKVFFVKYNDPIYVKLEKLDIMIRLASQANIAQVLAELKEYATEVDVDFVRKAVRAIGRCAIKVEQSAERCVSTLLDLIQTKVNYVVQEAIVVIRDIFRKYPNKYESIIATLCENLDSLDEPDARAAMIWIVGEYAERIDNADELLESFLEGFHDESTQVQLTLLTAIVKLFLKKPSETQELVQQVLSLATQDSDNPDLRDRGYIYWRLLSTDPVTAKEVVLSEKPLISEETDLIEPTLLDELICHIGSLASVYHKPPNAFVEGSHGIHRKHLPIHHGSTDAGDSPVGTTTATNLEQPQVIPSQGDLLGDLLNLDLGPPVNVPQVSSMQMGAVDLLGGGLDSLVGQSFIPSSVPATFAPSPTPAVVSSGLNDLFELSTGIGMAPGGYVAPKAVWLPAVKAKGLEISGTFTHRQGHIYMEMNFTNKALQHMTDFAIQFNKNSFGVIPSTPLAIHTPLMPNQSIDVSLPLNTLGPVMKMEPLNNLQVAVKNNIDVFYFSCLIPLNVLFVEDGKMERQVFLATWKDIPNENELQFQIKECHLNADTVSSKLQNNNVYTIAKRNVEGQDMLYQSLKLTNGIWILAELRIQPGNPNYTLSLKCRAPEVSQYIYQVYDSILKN
Sequence of Beta-adrenergic receptor kinase 1 (Homo sapiens) (P25098 whole entry, looked up): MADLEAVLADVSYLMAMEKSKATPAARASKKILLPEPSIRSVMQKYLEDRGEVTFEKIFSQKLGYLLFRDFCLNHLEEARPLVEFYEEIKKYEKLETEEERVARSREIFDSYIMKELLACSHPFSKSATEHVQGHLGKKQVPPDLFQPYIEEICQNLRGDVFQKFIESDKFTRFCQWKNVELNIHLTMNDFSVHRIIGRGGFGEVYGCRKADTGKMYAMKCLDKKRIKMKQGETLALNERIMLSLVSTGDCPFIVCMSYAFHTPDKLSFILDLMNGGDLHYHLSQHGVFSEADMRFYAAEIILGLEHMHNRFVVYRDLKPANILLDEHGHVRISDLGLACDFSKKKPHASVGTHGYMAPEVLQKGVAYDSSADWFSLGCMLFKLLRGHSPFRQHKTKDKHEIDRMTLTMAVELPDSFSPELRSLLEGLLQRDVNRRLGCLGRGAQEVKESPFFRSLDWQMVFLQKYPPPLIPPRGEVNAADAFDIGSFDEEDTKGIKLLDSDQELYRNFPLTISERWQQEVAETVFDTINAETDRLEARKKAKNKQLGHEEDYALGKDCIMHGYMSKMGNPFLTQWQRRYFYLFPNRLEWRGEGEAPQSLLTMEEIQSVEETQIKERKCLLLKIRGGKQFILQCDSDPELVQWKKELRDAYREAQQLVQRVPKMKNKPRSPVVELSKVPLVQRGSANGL

By inhibition is commonly meant the drop in the measured response relative to a control, in per cent. Regarding `NCCc1ccc(O)c(O)c1`, the percent of DMSO control GFP in test [1] is 98.2% (inactive). For the same compound, the GFP response vs DMSO in [2] was 107% (inactive); in test [4] it was 92% (inactive). In test [3], the percent response of DMSO control was 93.1% (inactive). In addition, the GFP response, % of DMSO in test [5] is 95.6% (inactive). Moreover, in test [6], the double positive events was found to be 65.4%. In addition, the vesicle binding response in [6] was 831% (inactive). Further, the inhibition in [7] was -10.8% (inactive); in test [11], 11.9% (inactive); in test [15], 6% (inactive). In addition, the superoxide response (% of plate) in test [8] is 90.7% (inactive). Moreover, the aptamer binding inhibition in [9] was 3% (inactive). In addition, the response in test [10] is 11.2% (inactive); in test [12] it was -0.98% (inactive). The binding (% of control) in test [13] is 94.3% (inactive). Besides, the efflux inhibition (fraction of control) in [14] is 0.08 (inactive). Besides, the differentiation response in [16] is 5.13% (inactive).
Consider `CC1(C)CC(CC(=O)O)(c2ccc(Cl)cc2)CCO1` (stereo not drawn), for which, in [1], the percent of DMSO control GFP was 86% (inactive). Also, the GFP response vs DMSO in test [2] is 126% (inactive); in test [4], 85.3% (inactive). In addition, in test [3], the percent response of DMSO control is 96.6% (inactive). Further, in [5], the GFP response, % of DMSO is 92.8% (inactive). This compound also gave a double positive events in test [6] of 61.2%. In addition, in [6], the vesicle binding response was 136% (inactive). In addition, the inhibition in test [7] was -0.33% (inactive); in [11] it was -8.86% (inactive); in [15], 9% (inactive). Also, the superoxide response (% of plate) in [8] was 94.5% (inactive). In addition, the aptamer binding inhibition in test [9] was 3% (inactive). Also, the response in test [10] is -2.75% (inactive); in [12], 0.57% (inactive). In addition, the binding (% of control) in [13] was 107% (inactive). Further, the efflux inhibition (fraction of control) in [14] was -0.17 (inactive). In test [16], the differentiation response is -3.28% (inactive).
For the compound `Cn1c(=O)c2[nH]cnc2n(C)c1=O`, the percent of DMSO control GFP in [1] is 90.9% (inactive). Besides, the GFP response vs DMSO was 133% (inactive) in test [2] and 80.9% (inactive) in test [4]. The percent response of DMSO control in [3] was 96.6% (inactive). Besides, in test [5], the GFP response, % of DMSO was 87.7% (inactive). The double positive events in [6] worked out at 67.8%. In addition, the vesicle binding response in [6] was 159% (inactive). Also, the inhibition is -1.3% (inactive) in [7], -6.69% (inactive) in [11] and 9% (inactive) in test [15]. For the same compound, in [8], the superoxide response (% of plate) is 95.3% (inactive). In test [9], the aptamer binding inhibition is 4% (inactive). For the same compound, the response in [10] was -0.49% (inactive); in [12], -2.04% (inactive). Moreover, the binding (% of control) in [13] is 101% (inactive). The efflux inhibition (fraction of control) in [14] was -0.46 (inactive). Further, in test [16], the differentiation response was -2.46% (inactive).
For `Cc1ccccc1C(=O)NNc1ncnc2c1cnn2C`, the percent of DMSO control GFP in test [1] was 104% (inactive). Further, the GFP response vs DMSO in [2] and in [4] was 103% (inactive) throughout. Moreover, in [3], the percent response of DMSO control was 91.2% (inactive). For the same compound, the GFP response, % of DMSO in test [5] was 112% (inactive). The same compound gave a double positive events in [6] of 64.9%. For the same compound, in [6], the vesicle binding response is 146% (inactive). Moreover, the inhibition in test [7] is 3.99% (inactive); in test [11], 15.7% (inactive); in test [15] it was -17% (inactive). Also, in test [8], the superoxide response (% of plate) is 104% (inactive). For the same compound, in [9], the aptamer binding inhibition was -2% (inactive). Further, the response in [10] is -18.4% (inactive); in [12] it was -4.35% (inactive). For the same compound, in test [13], the binding (% of control) was 107% (inactive). In addition, the efflux inhibition (fraction of control) in test [14] was 0.08 (inactive). In addition, the differentiation response in test [16] is 6.83% (inactive).
